This note sets out measurements from PubChem BioAssay (NCATS).

SMILES strings stand for the structures. Inconclusive results are not listed. Active and inactive are the calls of the source. Calls follow the shape of the dose curve; as a rule, active = well fitted inhibition curve with a large enough effect; inconclusive = small, poorly fitted or top-dose-only effect; inactive = flat fitted curve, though single readings scatter.
Potency is read from the fitted curve at half-maximal effect.

This assay deals with Zika virus NS2B-NS3 protease. The assay can be described thus: Primary screen GU AMC qHTS for Zika virus inhibitors (AID 1347154). Also: nearly all actives have a fitted effect of over 70% in size.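 As to activity change, negative = inhibition: 0% = no-inhibitor control and -100% = no-enzyme control.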 The settings on record: Zika NS2B-NS3 unlinked protease, AMC fluorogenic substrate; series mostly up to 54.1 µM; activity change, negative = inhibition: at the top concentration. A digest of the protocol: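 Unlinked Zika NS2B hydrophilic domain–NS3 protease complex at 25 nM in 10 mM Tris-HCl pH 8.0, 0.01% Tween 20, with an AMC peptide substrate. Fluorescence change (340/450 nm) over 15 min at room temperature, normalized to controls, fitted to 4-parameter Hill.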
As for `O=C(Nc1ncc([N+](=O)[O-])s1)c1cccs1`, the “activity change, negative = inhibition” value was -5.8% (inactive). The same measure, in the same setting: as for `CC[N+](C)(CC)CCOC(=O)C(O)(c1ccccc1)C1CCCCC1` (stereo not given), the figure is -8.69% (inactive); as for `CCOC(=O)Nc1ccc2c(c1)N(C(=O)CCN1CCOCC1)c1ccccc1S2`, 0.0408% (inactive). Same read-out and setting: as for `O=c1[nH]c(=O)n([C@H]2C[C@H](O)[C@@H](CO)O2)cc1F`, the figure is 0.413% (inactive); as for `Cc1cc2c(OCC(CNC(C)(C)C)OC(=O)c3ccccc3)cccc2[nH]1` (stereo not given), 4.19% (inactive); as for `CC(C(=O)O)c1cccc(Oc2ccccc2)c1` (stereo not given), 13.3% (inactive). As to `Nc1ccc(S(=O)(=O)NCc2ccccc2)cc1`, the “activity change, negative = inhibition” value was 0.815% (inactive).

`Cn1c(=O)c2[nH]c(Br)nc2n(C)c1=O`: the “activity change, negative = inhibition” value is 3.74% (inactive).

As to `CCOc1ccccc1C(N)=O`, the “activity change, negative = inhibition” value is 0.723% (inactive). Regarding `CCN(CC)CCOC(=O)C1(c2ccccc2)CCCC1`, the “activity change, negative = inhibition” value was -4.81% (inactive). Still for that read-out and setting: as for `CO[C@]12C[C@@H](COC(=O)c3cncc(Br)c3)CN(C)[C@@H]1Cc1cn(C)c3cccc2c13`, the figure is -2.57% (inactive). Same read-out and setting: next, `CCN1CCCC(OC(=O)C(c2ccccc2)c2ccccc2)C1` (stereo not given): 2.84% (inactive); `O=C1OC2(c3ccccc31)c1cc(Br)c(O)c(Br)c1Oc1c2cc(Br)c(O)c1Br`: -7.71% (inactive); `Nc1ccc(C(=O)NCC(=O)O)cc1`: -5.6% (inactive). Regarding `N#C/C(=C1\SCC(c2ccccc2Cl)S1)n1ccnc1` (stereo not given), the “activity change, negative = inhibition” value is -1.05% (inactive).

As for `CCN(CC)CCNc1ccc(CO)c2sc3ccccc3c(=O)c12`, the “activity change, negative = inhibition” value was -17.2% (inactive).

Take `NCCNC(=O)c1ccc(Cl)cn1`: the Potency entry was “inactive”. On to `CNCCCCOc1ccccc1Cc1ccccc1`, for which the Potency entry was “inactive”.

`NC1CCN(c2nc3c(cc2F)c(=O)c(C(=O)O)cn3-c2ccc(F)cc2F)C1` (stereo not given): the “activity change, negative = inhibition” value is -7.43% (inactive). Consider `CCc1oc2ccccc2c1C(=O)c1cc(I)c(O)c(I)c1`, for which the Potency was 28.7 µM (active).
